According to PubChem BioAssay AID2235 (The Scripps Research Institute Molecular Screening Center, 2010):
About 2,800 (0.88%) of roughly 320,000 compounds were called active. The entries come from a sample that favours actives as a whole. Unmarked numbers belong to inactive results.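 How the source made its calls: active means inhibition above the mean inhibition of all tested compounds plus 3 SD, computed separately for each screening campaign (cut at about 15% in these data); inactive means the rest.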

Each compound was assayed against Serine/threonine-protein phosphatase PP1-alpha catalytic subunit (Homo sapiens) (UniProt P62136) (assay: inhibition of human PP1 catalytic subunit – biochemical, fluorescence, OMFP substrate, single point, counter-screen for PP5 inhibitor project, primary screen (AID 2235)). Conditions: purified PP1alpha, at 6.7 µM, active compounds read high.
Chain of Serine/threonine-protein phosphatase PP1-alpha catalytic subunit (Homo sapiens) (P62136 whole entry, looked up): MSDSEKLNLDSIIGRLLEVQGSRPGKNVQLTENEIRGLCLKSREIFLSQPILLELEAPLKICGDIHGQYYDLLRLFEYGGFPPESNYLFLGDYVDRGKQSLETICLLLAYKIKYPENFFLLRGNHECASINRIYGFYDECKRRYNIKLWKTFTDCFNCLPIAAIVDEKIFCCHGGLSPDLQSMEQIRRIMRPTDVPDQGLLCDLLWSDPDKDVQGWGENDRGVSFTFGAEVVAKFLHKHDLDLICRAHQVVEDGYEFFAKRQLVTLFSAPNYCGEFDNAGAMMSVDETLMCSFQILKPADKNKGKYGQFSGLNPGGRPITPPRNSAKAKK

Row | Structure (SMILES) | inhibition
1 | Cc1c(NC(=O)CN2C(=O)C(=O)N(Cc3ccccc3)C2=O)c(=O)n(-c2ccccc2)n1C | -2.42%
2 | COc1cccc(/C=N/NC(=O)c2[nH]nc3c2CCc2ccccc2-3)c1O | 25% (active)
3 | Cc1cc(Nc2cccc(F)c2)n2ncnc2n1 | -2.78%
4 | CCOC(=O)Cn1c(-c2cccnc2Cl)nc2ccccc21 | 2.18%
5 | O=C(COC(=O)c1ccccc1Br)Nc1nnc(-c2ccccc2)o1 | 13.9%
6 | NS(=O)(=O)c1cccc(NC(=O)CN2CCCc3ccccc32)c1 | -0.85%
7 | CCOC(=O)C1=C(O)/C(=C/c2ccc(OCC(=O)Nc3ccc(C)cc3)cc2)N=C1C | 15.1%
8 | Cc1ccc(N=C2NC(=O)c3cccc([N+](=O)[O-])c32)cc1 | -1.21%
9 | Cc1c(Cl)c([N+](=O)[O-])nn1CC(=O)NCC1CCCO1 (centres undefined) | -3.7%
10 | COC(=O)C1=NNC2(c3ccc(C)cc3)C(=O)N(c3cccc(C)c3C)C(=O)C12 (centres undefined) | 2.4%
11 | O=C(N/N=C/c1cc([N+](=O)[O-])ccc1O)/C(=C\c1cccs1)NC(=O)c1ccccc1 | 19.9% (active)
12 | COc1ccc(N2CCN(S(=O)(=O)c3ccc4c(c3)NC(=O)C(C)C(=O)N4)CC2)cc1 (centres undefined) | -1.74%
13 | Cc1cccc(NC(=O)c2ccc(S(=O)(=O)N(C)CC3CCCO3)cc2)c1C (centres undefined) | 0.75%
14 | COc1cc2nc(Cl)nc(NCCO)c2cc1OC | -3.14%
15 | CCOc1ccc(NC(=O)NNC(=O)c2ccc(Cl)cc2Cl)cc1 | 3.13%
16 | Cc1nc2ccccc2c(=O)n1NC(=O)c1ccc(Cl)c([N+](=O)[O-])c1 | 2.24%
17 | Cc1ccc(-c2nc3ccccc3[nH]2)cc1N | -2.81%
18 | CCCn1nnnc1NCc1ccc(CC)cc1 | 0.05%
19 | O=C(CSc1nc2ccccc2c(=O)n1CCCO)NC1CC1 | -4.92%
20 | O=C1c2cccc(OCC(=O)N3N=C(c4cccs4)CC3c3ccc(F)cc3)c2CCN1Cc1ccccc1 (centres undefined) | 21% (active)
21 | N#Cc1ccc(C(=O)OCC(=O)NC(=O)NC2CCCCC2)cc1 | 0.62%
22 | COc1ccc(-c2nn(-c3ccccc3)cc2/C=C2/SC(=S)N(CCCC(=O)O)C2=O)c(C)c1 | 23.3% (active)
23 | CCOC(=O)N1CCN(C(=O)c2ccc3c(=O)n(CCc4ccc(OC)c(OC)c4)c(=O)[nH]c3c2)CC1 | 4.83%
24 | CSc1ccc(/C=N\NC(=O)CC(=O)NC(C)C)cc1 | -3.41%
